PubChem BioAssay (NCI)
About 83,000 compounds went through this panel and 20% of them were active in at least one assay; those are over-represented in the sample as a whole.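 How to read the values: 0–100, growth inhibition (40 = 60% inhibited); 0, no net growth; -100 to 0, cell death (-40 = 40% of starting cells died; -100 = all dead).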 A number with no mark means an inactive call. The source made the active and inactive calls. How the source made its calls: active means growth percent below 10; inactive means the rest.

Assays:
Assay in all cases: NCI-60 one-dose screen, 48 h (100 = growth as untreated, 0 = no growth, -100 = all killed)
Conditions in all cases: 10 µM unless noted
[1] = system: T-47D breast
[2] = system: BT-549 breast
[3] = system: MDA-MB-435 melanoma
[4] = system: SW-620 colon
[5] = system: MCF7 breast
[6] = system: HCT-116 colon
[7] = system: KM12 colon
[8] = system: HCC-2998 colon

Row | Compound | growth [1] | growth [2] | growth [3] | growth [4] | growth [5] | growth [6] | growth [7] | growth [8]
1 | O=[N+]([O-])c1cc(NS(=O)(=O)c2ccccc2)ccc1NS(=O)(=O)c1ccccc1 | 104% | 74.9% | 123% | 84.4% | 112% | 87.1% | 103% | –
2 | CCOC(=O)c1c(C)c2c(n1Cc1ccccc1)CSCC2=O | 1.4% [100 µM] (active) | -25.9% [100 µM] (active) | -9.11% [100 µM] (active) | 16.7% [100 µM] | -12.8% [100 µM] (active) | -17.5% [100 µM] (active) | -4.25% [100 µM] (active) | –
3 | CC/C=C\C[C@H](O)C/C=C1/C(=O)C=C[C@@H]1C/C=C\CCCC(=O)O | 12% | 46.2% | 36.9% | 49.6% | 13.9% | 8.9% (active) | 41.6% | –
4 | CCS/C(Nc1ccccc1)=C(\C#N)C(=O)Nc1ccc(OC)cc1 | 25.4% | 40.5% | -47.9% (active) | 18% | 19% | 14.3% | 31% | 55.2%
5 | N#C/C(=C\c1ccc([N+](=O)[O-])cc1)n1nnc2cc(F)c(F)cc21 | -15.2% (active) | 77.6% | 41.1% | -18.5% (active) | 21.8% | -46.4% (active) | 3.75% (active) | –
6 | COc1cccc(/C=N/NC(=O)c2ccccc2N2CCCC2)c1O | 24.7% | 17.8% | 85.5% | 45.3% | 5.29% (active) | 4.81% (active) | 46.5% | 51.8%
7 | O=C1Nc2ccccc2/C1=C/c1cccn1C(=O)c1ccc(Cl)s1 | -31.3% (active) | 65% | 89.8% | 56.4% | 12.3% | 34.6% | 4.36% (active) | 54.4%
8 | C=C1C(=O)O[C@H]2[C@H]1CC/C(COC(=O)c1ccc(C(=O)O)s1)=C\CC[C@@]1(C)O[C@@H]21 | 43% | 42.9% | 11.7% | 4.69% (active) | 13% | 11.4% | 55.6% | 61.6%
9 | CCCCNc1cc(-c2cn[nH]c2-c2cc(C)cc(OC)c2)nc(-c2cccnc2)n1 | 49.7% | 85.3% | 92.1% | 107% | 88.1% | 91.7% | 93.9% | 106%
10 | Cc1nn(-c2cc(NC3CCC(O)CC3)c3c(=O)[nH]c(CCC(F)(F)F)cc3c2)c2c1C(=O)CC(C)(C)C2 (stereo not drawn) | 62.9% | 43.8% | 19.3% | 24.1% | 26.5% | 38% | 23.4% | –
11 | O=c1c2c3c(sc2n2c(-c4cc(-c5ccccc5)no4)nnc2n1Cc1ccccc1)CCCC3 | 53.3% | 91.9% | 106% | 106% | 97.1% | 81.6% | 95.5% | –
12 | C/C=C(\C)C(=O)N[C@H]1C(O)C[C@]2(C)C3CC[C@@]4(C)C(CC[C@@H]4C(C)N(C)C)C3CCC2C1O (stereo partly drawn) | 37.6% | 88.9% | -22.2% (active) | 12.9% | 28.6% | 3.85% (active) | 28.7% | –
13 | C#Cc1cccc(Nc2nc(C)nc3cc(NC(=O)CCl)ccc23)c1 | -55.3% (active) | -71.2% (active) | -51.1% (active) | -63.6% (active) | -68% (active) | -65.2% (active) | -73.7% (active) | –
14 | CCCCCCCCCCCCCOC(=O)c1c(C)[nH]c(/C=C2\N=C(c3ccc[nH]3)C=C2OC)c1C | 27.2% | 51.5% | 19.2% | 3.08% (active) | 12.2% | 11.3% | 12.7% | –
15 | O=C(N/N=C\c1cccc([N+](=O)[O-])c1)N/N=C/c1cccc([N+](=O)[O-])c1 | 97.2% | 108% | 108% | 103% | 66.5% | 108% | 107% | –
16 | CCN(CC)CCN1C(=O)c2c(c(C)c3c(oc4ccc(OC)cc43)c2C)C1=O | 110% | 116% | 104% | 92.2% | 94.8% | 83.7% | 99.5% | –

Row | Compound | growth [1] | growth [2] | growth [3] | growth [4] | growth [5] | growth [6] | growth [7] | growth [8]
17 | O=C1NC(=O)/C(=C/c2c(-c3ccccc3)nc3sc(COc4ccccc4)nn23)S1 | 89.4% | 92.8% | 102% | 105% | 83.5% | 89.3% | 100% | –
18 | Cc1ccc(CNc2ccc3nc(CCC(C)C)[nH]c3c2)cc1 | 84.4% | 93.4% | 97.2% | 91.9% | 89.2% | 80.4% | 96.2% | 111%
19 | COc1ccc(/C=C/C(c2cc(OC)c(OC)c(OC)c2)n2ccnc2)cc1O (stereo not drawn) | 40.6% | 44.3% | -25.6% (active) | 17.4% | 17.9% | 16.7% | 29% | –
20 | CC1(C)OB(O)c2cc(-c3nc4ccc5[nH]ncc5c4c4c3CCCC4)ccc21 | 34.9% | 74.9% | 48.8% | 59.4% | 44.1% | 22.7% | 38.7% | –
21 | O=C(Nc1cnc(Nc2ccc(N3CCOCC3)nc2)nc1Oc1ccc(C(F)(F)F)cc1)c1ccncc1 | 72.9% | 75.8% | 91.3% | 97.5% | 77.3% | 61.9% | 91% | –
22 | O=C(/C=C/c1ccc(Cl)cc1)c1cccc(OCCCOc2cccc(C(=O)/C=C/c3ccc(Cl)cc3)c2)c1 | 78% | 105% | 101% | 98.6% | 21.1% | 26% | 103% | 104%
23 | COc1ccc(C(=O)c2cc3c(N)c(C(=O)Nc4ccccc4)sc3nc2C)cc1 | 39% | 60.6% | -5.47% (active) | 28.2% | 20.7% | 13.4% | 14.9% | 19%
24 | CCOC(=O)c1nn(CC(O)c2ccccc2)c(NC(=O)Nc2cccc(F)c2)c1C (stereo not drawn) | 90.1% | 101% | 99.9% | 95.9% | 91.3% | 96.4% | 104% | –
25 | COc1cc2nc3sc(C(=O)Nc4ccc(C(=O)OC(C)C)cc4)c(C(=O)Nc4ccc(Cl)cc4C)n3c(=O)c2cc1OC | 46.5% | 96.7% | 76.5% | 38.7% | 52.2% | 76.3% | 52.3% | –
26 | N#C/C(=C\c1ccc(-c2cccc(C(F)(F)F)c2)o1)c1ccccc1 | 35.6% | 96.6% | 99.1% | 92.3% | 25.7% | 80.4% | 79.3% | 100%
27 | CS(=O)(=O)c1ccc(NC(=O)c2ccccc2)nc1 | 98.9% | 105% | 111% | 100% | 101% | 95.3% | 107% | 107%
28 | C#COc1cccc(Nc2ncnc3cc(NC(=O)[C@@H](C)Cl)ccc23)c1 | -1.06% [6.25 µM] (active) | 22.2% [6.25 µM] | -58.4% [6.25 µM] (active) | 20.4% [6.25 µM] | 11.6% [6.25 µM] | 9.6% [6.25 µM] (active) | 14.8% [6.25 µM] | 15.2% [6.25 µM]
29 | CCNc1ccc(-c2nc3ccccc3n3cccc23)cc1 | 55.1% | 90.4% | 80.7% | 92.5% | 34.4% | 88.9% | 72.8% | 92.4%
30 | O=C(NCc1cccc(CNC(=O)Nc2nc3ccccc3[nH]2)c1)Nc1nc2ccccc2[nH]1 | 15.9% | 29.3% | -74.9% (active) | -41.6% (active) | -43.7% (active) | -82.4% (active) | -41.9% (active) | –
31 | N#Cc1cccc(C2C3=C(COC3=O)N(CCO)c3cc4c(cc32)OCO4)c1 (stereo not drawn) | 20.8% | 38.7% | 0.432% (active) | 16.3% | 22.4% | 17% | 27.9% | 83.5%
32 | CC(=O)OC[C@]12CC[C@@H]([C@@H](C)c3nnc(-c4ccncc4)o3)[C@@H]1[C@H]1CC[C@@H]3[C@@]4(C)CC[C@H](OC(C)=O)C(C)(C)[C@@H]4CC[C@@]3(C)[C@]1(C)CC2 | 66.5% | 74.6% | 87% | 66.3% | 84.9% | 45.2% | 93.5% | 101%
